Assay results as given in PubChem BioAssay AID1159580 (chemical genetic matrix, 2015).
In all, about 5,500 compounds went through this assay and about 2,000 (36%) were called active. Inconclusive results (about 18%) are left out. This is one part of the list. Values without a mark were called inactive. Rule as the data show it: active = normalized growth mostly below about 0.91 (no sharp cut-off); inconclusive = no clear call, values can overlap the other calls; inactive = mostly above about 0.92.

Assay: chemical genetic growth profiling, strain panel (AID 1159580);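 also: tested at 20 µM; growth read once vehicle control cultures reached saturation at 30 °C; 1 = growth at the plate median or of vehicle wells; lower values mean less growth of the strain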
Conditions: S. cerevisiae deletion strains, growth OD

Clc1ccc(-c2noc(CSC3=NCCN3)n2)cc1
normalized growth (locus YAR019C, strain CDC15, active compounds read low): 0.987
normalized growth (locus YBL105C, strain PKC1, active compounds read low): 0.987
normalized growth (locus YBR135W, strain CKS1, active compounds read low): 0.98
normalized growth (locus YBR136W, strain MEC1, active compounds read low): 0.981
normalized growth (locus YBR160W, strain CDC28, active compounds read low): 0.984
normalized growth (locus YDL017W, strain CDC7, active compounds read low): 0.986
normalized growth (locus YDL028C, strain MPS1, active compounds read low): 0.979
normalized growth (locus YDL101C, strain DUN1, active compounds read low): 0.989
normalized growth (locus YDL108W, strain KIN28, active compounds read low): 0.979
normalized growth (locus YDL132W, strain cdc53, active compounds read low): 0.98
normalized growth (locus YDL214C, strain PRR2, active compounds read low): 0.923
normalized growth (locus YDR052C, strain DBF4, active compounds read low): 0.981
normalized growth (locus YDR054C, strain cdc34, active compounds read low): 0.96
normalized growth (locus YDR226W, strain ADK1, active compounds read low): 0.975
normalized growth (locus YDR477W, strain SNF1, active compounds read low): 0.938
normalized growth (locus YER123W, strain YCK3, active compounds read low): 0.904
normalized growth (locus YER133W, strain GLC7, active compounds read low): 0.935
normalized growth (locus YFL009W, strain cdc4, active compounds read low): 0.978
normalized growth (locus YFL029C, strain CAK1, active compounds read low): 0.987
normalized growth (locus YFR003C, strain YPI1, active compounds read low): 0.974
normalized growth (locus YFR019W, strain FAB1, active compounds read low): 0.948
normalized growth (locus YFR028C, strain CDC14, active compounds read low): 0.971
normalized growth (locus YGR040W, strain KSS1, active compounds read low): 0.926
normalized growth (locus YGR052W, strain FMP48, active compounds read low): 0.964
normalized growth (locus YGR092W, strain DBF2, active compounds read low): 0.955
normalized growth (locus YHR030C, strain SLT2, active compounds read low): 0.93
normalized growth (locus YHR079C, strain IRE1, active compounds read low): 0.968
normalized growth (locus YHR082C, strain KSP1, active compounds read low): 1.02
normalized growth (locus YHR205W, strain SCH9, active compounds read low): 0.962
normalized growth (locus YIL147C, strain SLN1, active compounds read low): 0.969
normalized growth (locus YJL095W, strain BCK1, active compounds read low): 0.949
normalized growth (locus YJL128C, strain PBS2, active compounds read low): 0.912
normalized growth (locus YJL157C, strain FAR1, active compounds read low): 0.925
normalized growth (locus YJR016C, strain ILV3, active compounds read low): 0.974
normalized growth (locus YJR066W, strain TOR1 (second series), active compounds read low): 0.912
normalized growth (locus YJR066W, strain TOR1, active compounds read low): 1.08
normalized growth (locus YKL048C, strain ELM1, active compounds read low): 0.96
normalized growth (locus YKL067W, strain YNK1, active compounds read low): 0.933
normalized growth (locus YKL101W, strain HSL1, active compounds read low): 0.939
normalized growth (locus YKL193C, strain SDS22, active compounds read low): 0.976
normalized growth (locus YKL203C, strain TOR2, active compounds read low): 1.01
normalized growth (locus YLR113W, strain HOG1, active compounds read low): 0.839 (active)
normalized growth (locus YLR133W, strain CKI1, active compounds read low): 0.959
normalized growth (locus YLR403W, strain SFP1, active compounds read low): 0.982
normalized growth (locus YML070W, strain DAK1, active compounds read low): 0.912
normalized growth (locus YMR001C, strain CDC5, active compounds read low): 0.987
normalized growth (locus YMR205C, strain PFK2 (second series), active compounds read low): 0.938
normalized growth (locus YMR277W, strain FCP1, active compounds read low): 0.975
normalized growth (locus YNL006W, strain LST8, active compounds read low): 0.985
normalized growth (locus YNL020C, strain ARK1, active compounds read low): 0.962
normalized growth (locus YNL161W, strain CBK1, active compounds read low): 0.965
normalized growth (locus YNL183C, strain NPR1, active compounds read low): 1.05
normalized growth (locus YNL207W, strain RIO2, active compounds read low): 0.988
normalized growth (locus YNL222W, strain SSU72, active compounds read low): 0.981
normalized growth (locus YNL307C, strain MCK1 (second series), active compounds read low): 0.946
normalized growth (locus YOL078W, strain AVO1, active compounds read low): 0.974
normalized growth (locus YOL136C, strain PFK27, active compounds read low): 0.941
normalized growth (locus YOR061W, strain CKA2, active compounds read low): 0.938
normalized growth (locus YOR119C, strain RIO1, active compounds read low): 1
normalized growth (locus YOR231W, strain MKK1, active compounds read low): 0.965
normalized growth (locus YOR329C, strain SCD5, active compounds read low): 0.981
normalized growth (locus YPL031C, strain PHO85, active compounds read low): 0.924
normalized growth (locus YPL153C, strain RAD53, active compounds read low): 0.92
normalized growth (locus YPL204W, strain HRR25, active compounds read low): 0.903
normalized growth (locus YPL209C, strain IPL1, active compounds read low): 0.986
normalized growth (locus YPL256C, strain CLN2, active compounds read low): 0.945
normalized growth (locus YPR025C, strain CCL1, active compounds read low): 0.986
normalized growth (locus YPR106W, strain ISR1, active compounds read low): 0.975
normalized growth (locus YPR111W, strain DBF20, active compounds read low): 0.97
normalized growth (strain NNK1, active compounds read low): 0.977
normalized growth (strain TSCII, active compounds read low): 0.986
